Sampled rows, rich in hits. Any-hit rate of the full collection: about 0.81%.
TbPYK inhibitor – T. brucei pyruvate kinase inhibition. Q57TT1. TbPYK enzyme, Kinase-Glo Plus ATP luminescence, 45 min. Potency, µM (series often up to 76.8 µM), for the others: at the top dose activity, negative = inhibition, most hits filed as inhibitors. hit rate 0.12% among 410,000. AID 624173; note: % is set by controls: 0 for no effect and ±100 for the full control effect; nearly all actives have a fitted effect of over 50% in size
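Quantitative HTS: titrated library compounds versus trypanosomal pyruvate kinase in TEA buffer (pH 7.2) containing KCl, MgCl2, BSA and Tween-20. Reactions were initiated with ADP, 130 uM final. Kinase-Glo Plus luminescence was read after 45 min at RT.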
RE007 growth inh – less growth of the S. pombe RE007 Vpr strain; Potency, µM (series often up to 92.2 µM), for inactives: at the highest dose activity change, negative = less growth, usual class: inhibitors; hit rate 0.21% among 360,000; S. pombe RE007 Vpr strain, BacTiter-Glo ATP luminescence, 24 h; AID 651644; active = well fitted falling curve with a large enough effect; inconclusive = small, poorly fitted or top-dose-only effect; inactive = no such curve, though single readings can be large or run the other way; note: % is set by controls: 0 for no effect and ±100 for the full control effect; nearly all actives have a fitted effect of over 50% in size
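Fission yeast strain RE007, carrying one chromosomally integrated HIV-1 vpr copy, was seeded at OD 0.01 in PMG+AL medium with 23 nL pinned compound. After 24 h at 30 °C and 99% humidity, viability was read by BacTiter-Glo luminescence.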
AMA1-RON2 inh – inhibitors of Plasmodium falciparum AMA1-RON2 interaction | hit rate 0.2% among 360,000 | AlphaScreen AMA1-biotinylated RON2 peptide binding | Potency, µM (doses to about 58.2 µM), for the others: at the top dose activity change, negative = inhibition, actives largely listed as inhibitors | AID 720542;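 note: 0% = vehicle wells and -100% = peptide control; nearly all actives have a fitted effect of over 45% in size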
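AMA1 (3D7) with his tag at 25 nM final met compounds first, then biotinylated RON2 peptide at 25 nM; detection used donor plus acceptor beads, 10 µg/mL apiece, read by AlphaScreen after 30 min at room temperature.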
LmPK inh – LmPK (Leishmania mexicana) enzyme inhibition | Potency, µM (doses to about 57.5 µM), for inactives: top-dose activity change, negative = inhibition, most hits filed as inhibitors | hit rate 0.37% among 290,000 | Q27686 | purified LmPK, Kinase-Glo ATP luminescence, 1 h; note: % is set by controls: 0 for no effect and ±100 for the full control effect
Target sequence (Q27686 whole entry, looked up): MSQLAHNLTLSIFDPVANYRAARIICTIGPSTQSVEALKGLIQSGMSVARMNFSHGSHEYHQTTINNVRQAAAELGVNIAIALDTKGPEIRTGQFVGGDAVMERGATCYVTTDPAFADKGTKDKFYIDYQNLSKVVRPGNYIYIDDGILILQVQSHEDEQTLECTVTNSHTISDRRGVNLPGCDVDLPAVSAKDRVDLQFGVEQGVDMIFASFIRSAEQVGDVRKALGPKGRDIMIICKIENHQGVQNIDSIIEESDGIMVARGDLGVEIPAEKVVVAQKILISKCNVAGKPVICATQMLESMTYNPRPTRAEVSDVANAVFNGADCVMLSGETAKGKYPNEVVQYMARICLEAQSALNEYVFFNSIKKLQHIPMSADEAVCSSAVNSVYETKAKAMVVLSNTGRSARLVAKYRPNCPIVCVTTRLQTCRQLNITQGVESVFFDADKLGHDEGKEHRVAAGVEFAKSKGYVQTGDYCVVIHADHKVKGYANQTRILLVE
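ATP generated from ADP (0.1 mM) and PEP (0.5 mM) by 0.1 nM LmPK over 1 h at room temperature (pH 7.2 imidazole buffer) was detected by coupled luciferase luminescence. Values were normalized to uninhibited and no-enzyme wells.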
SARS PLP yeast – inhibitors of SARS-CoV papain-like protease in yeast | S. cerevisiae expressing SARS-CoV PLpro, growth rescue | Potency, µM (top dose mostly 32.9 µM), inactives show at the highest dose activity, positive = growth rescue, hits mostly activators | hit rate 0.19% among 330,000 | AID 485353; calls by dose curve; note: 0% is about no effect; nearly all actives have a fitted effect of over 55% in size
* marks the source's active call; other numbers are inactive results; ? = inconclusive; . = no result given; [ ] = remark or other dose. Unless noted, calls come from the whole dose curve; as a rule, active = well fitted curve in the direction sought with a large enough effect; inconclusive = small, poorly fitted or top-dose-only effect, or another doubt; inactive = no such curve, though single readings can be large; an effect the other way counts as inactive or inconclusive. Potency is the fitted concentration of half-maximal effect.

SMILES | TbPYK inhibitor | RE007 growth inh | AMA1-RON2 inh | LmPK inh | SARS PLP yeast
Cc1ccccc1-n1c(-c2ccncc2)n[nH]c1=S | ? | -5.1% | 3.4% | 31.6µM* | 1.8%
C[C@@H](O[C@H]1OCCN(Cc2n[nH]c(=O)[nH]2)[C@@H]1c1ccc(F)cc1)c1cc(C(F)(F)F)cc(C(F)(F)F)c1 | -6.5% | . | . | . | .
Cn1c(=O)c2[nH]c(=S)n(Cc3ccccc3)c2n(C)c1=O | 15.8µM* | 11.9% | 30.6% | . | .
Cc1oc(=O)oc1CN1CCN(c2cc3c(cc2F)c(=O)c(C(=O)O)c2n3C(C)S2)CC1 (configuration not stated) | -8.7% | . | . | . | .
Fc1ccc(-c2c[nH]c(=S)n2Cc2ccccc2)cc1 | ? | 25.0% | 49.7% | 3.55µM* | 18.1%
CCCc1nc2ccccc2c(=O)n1/N=C/c1ccccc1O | 3.8% | 1.2% | 52.4% | 3.8% | 19.3%
O=C(NCc1ccccc1)C(=O)NCC1CCCN1S(=O)(=O)c1cccs1 (configuration not stated) | -12.0% | -5.2% | 14.9% | . | 4.5%
C=CC1=C2C=C(C3CC3)N(C3CCCC3)C=C2C(=O)C(C)(OC(=O)c2ccco2)C1=O (configuration not stated) | . | . | . | -1.7%[11.5 µM] | .
CCCCn1c2ccccc2c2nnc(SCC(=O)Nc3ccc(NC(C)=O)cc3)nc21 | 3.6% | . | . | . | .
CN(C=[N+](C)C)c1cccc2c1C(=O)c1ccccc1C2=O | -6.6% | -13.9% | 31.6µM* | -6.8% | 5.7%
Cc1cc(C)c2sc(N(CCCN(C)C)C(=O)c3ccc(S(=O)(=O)N4CCc5ccccc5C4)cc3)nc2c1 | . | . | . | . | 1.5%
O=[N+]([O-])c1cc2cccnc2c2ncccc12 | -0.6% | -16.1% | 126.0% | -5.0% | -2.6%
O=C(O)c1ccc(N=NN2CCCC2)cc1 | -1.5% | 9.0% | -1.3% | 4.9% | 1.8%
CC(=O)n1nc(-c2ccccc2)nc1NCc1ccc(N(C)C)cc1 | -2.7% | -8.1% | 8.91µM* | -0.2% | -1.3%
C/C=C/c1ccc(O)c(OC)c1 | 43.1% | -4.4% | -12.7% | . | 0.7%
CCCN(C(=O)c1cc(S(=O)(=O)N(C)c2ccc(OCC)cc2)ccc1C)C1CCS(=O)(=O)C1 (configuration not stated) | 2.5% | -23.4% | -11.8% | . | 0.8%
CC1(C)CC(=O)C2=C(C1)OC1=C(C(=O)CC(C)(C)C1)C2c1ccc(O)cc1O | 39.8µM* | ? | -5.1% | 4.4% | -22.7%
Cc1nc(-c2ccc([N+](=O)[O-])cc2)sc1C(=O)O | -10.4% | -24.0% | -14.9% | 15.8µM* | 0.1%
CCCCCCCCn1ccc(=N)cc1 | -7.9% | 3.9% | -15.6% | -2.0% | -2.9%
COc1cccc(C(=O)NC(=S)Nc2ccc(N3CCCC3)cc2)c1 | -13.5% | -12.9% | 25.1µM* | 4.2% | 7.0%
CCOC(=O)[C@]12Cc3ccc(C)cc3[C@H]1N(C1CCCCC1)C(=O)c1cc(OC)ccc12 | -11.0% | 15.8µM* | 0.0% | . | .
O=c1c(Cl)c(NCCCO)cnn1-c1nc2ccccc2[nH]1 | ? | ? | 9.5% | 14.1µM* | -31.6%
CCCCN(C(=O)c1cc(S(=O)(=O)N2CCOCC2)ccc1N1CCOCC1)c1ccccc1 | -0.6% | -4.1% | 24.9% | . | .
Fc1ccc(CSc2nc3ccccc3[nH]2)c2ccccc12 | 2.5% | 12.6µM* | -1.6% | -0.3% | -43.6%
O=C1C(=O)N(Cc2cccnc2)C(c2cccc([N+](=O)[O-])c2)/C1=C(\O)c1ccc2c(c1)OCCO2 (configuration not stated) | -2.4% | -6.2% | -13.7% | -11.7% | -0.1%
SMILES | TbPYK inhibitor | RE007 growth inh | AMA1-RON2 inh | LmPK inh | SARS PLP yeast
CC1(C)CC(=O)C2=C(C1)OC(N)=C(C#N)C2C#Cc1ccccc1 (configuration not stated) | -21.0% | 5.62µM* | -7.9% | 3.1% | -37.2%
O=C(Nc1cc(Cl)cc(Cl)c1)C(c1ccccc1)N1CCCCC1 (configuration not stated) | 1.9% | -14.2% | ? | 2.0% | -7.9%
CC1CCc2onc(C(=O)N3CCN(c4cccc(C(F)(F)F)c4)CC3)c2C1 (configuration not stated) | 7.4% | . | . | . | .
CN(C)S(=O)(=O)N1C(=O)c2ccccc2C1=O | 0.0% | 3.5% | -3.0% | 28.2µM* | 0.1%
Cc1ccc(S(=O)(=O)N(C)C[C@H]2OCCCC[C@@H](C)Oc3ccc(N(C)C)cc3C(=O)N([C@H](C)CO)C[C@@H]2C)cc1 | 7.94µM* | 2.8% | -12.6% | . | .
O=C(c1ccc2c3n(nc2c1)-c1ccccc1CO3)N1CCOCC1 | 17.8µM* | ? | -4.4% | 14.1µM* | -15.9%
C[C@@H]1CCCCO[C@@H](CN(C)S(=O)(=O)c2ccc(Cl)cc2)[C@@H](C)CN([C@H](C)CO)C(=O)c2cc(N(C)C)ccc2O1 | -0.5% | -12.6% | -0.5% | . | .
CN(C)c1ccc(N=Nc2cccc3ccoc23)cc1 | 1.6% | . | 14.1µM* | -14.6% | -4.4%
COc1cc(N2CCC(N3CCN(C)CC3)CC2)ccc1Nc1ncc(Cl)c(Nc2ccccc2S(=O)(=O)C(C)C)n1 | -24.0% | . | . | . | .
Cc1cc(Cl)ccc1-n1c(-c2cccnc2)n[nH]c1=S | 14.1µM* | 12.2% | 44.8% | 8.91µM* | -1.3%
Cn1c(=O)c2c([nH]c(=S)n2CCCc2ccccc2)n(C)c1=O | 2.51µM* | 13.3% | 47.8% | -7.7% | 2.3%
Cc1ccccc1Cn1c(=O)n(-c2ccc(Cl)cc2)c(=O)c2c3c(sc21)CCCC3 | -6.1% | . | . | . | .
CCN(CC(=O)Nc1c(F)cccc1F)C(=O)c1ccc(N2CCCCC2)c([N+](=O)[O-])c1 | 0.7% | 31.3% | 10.4% | -5.0% | -2.2%
O=C(NCC1CCCO1)c1sc(=S)n2c1[nH]c(=O)c1ccc(C(=O)N3CCCCC3)cc12 (configuration not stated) | ? | -6.9% | 7.1% | 20µM* | -6.4%
Cc1ccc(C2(c3ccc(C)cc3)CC2C(=O)Nc2ccc([N+](=O)[O-])cc2O)cc1 (configuration not stated) | 1.0% | -4.7% | ? | -1.6% | -37.7%
COc1ccccc1C(=O)Nc1nnc(SCC(=O)NCC2CCCO2)s1 (configuration not stated) | -1.5% | -0.2% | -15.9% | -6.0% | 0.5%
Cc1c(C(=O)NN2CCCCC2)nn(-c2ccc(Cl)cc2Cl)c1-c1ccc(Cl)cc1 | -4.7% | . | . | . | .
CCOc1ccc(NC(=O)CN(C)C(=O)c2c(C)nn(-c3ccccc3)c2Cl)cc1OCC | -1.5% | 1.8% | -1.1% | . | 4.8%
Cc1ccc2nc(CSc3nnc4ccccn34)cc(=O)n2c1 | -0.8% | 6.5% | 12.3% | 7.7%[11.5 µM] | -0.7%
S=C(NN=C(c1ccccc1)c1ccccn1)N(Cc1ccccn1)Cc1ccccn1 | ? | 11.8% | 11.2µM* | . | .
CCSS(=O)(=O)c1cccc2cccnc12 | 10µM* | 5.62µM* | 1.5% | 47.3% | -3.8%
COc1ccc(N/C=C2\CCc3ccccc3C2=O)cc1 | ? | ? | 18.5% | 12.6µM* | -4.2%
COc1ccc(/C=N/Nc2nccnc2Cl)c(OC)c1 | -29.3% | -5.8% | 29.3% | 10µM* | 0.0%
O=S(=O)(Nc1cc(Sc2ncn[nH]2)c(O)c2ccccc12)c1ccccc1 | ? | ? | 35.0% | 14.1µM* | -19.8%
CN(c1ncccc1CNc1nc(Nc2ccc3c(c2)CC(=O)N3)ncc1C(F)(F)F)S(C)(=O)=O | 1.4% | . | . | . | .
CO[C@@]1(NC(=O)CSC[C@@H](N)C(=O)O)C(=O)N2C(C(=O)O)=C(CSc3nnnn3C)CS[C@@H]21 | -0.8% | . | . | . | .
Cc1ccc(-n2ncc(Br)c(Br)c2=O)cc1 | -1.1% | 15.8µM* | -0.2% | -4.8% | -5.6%
Cc1ccccc1CNC(=O)C(C)n1nc(C)n2c(cc3occc32)c1=O (configuration not stated) | -1.5% | . | . | . | .
CCCCCCCCCCCCCCCCn1cc[n+](C)c1 | -2.3% | 14.1µM* | 2.4% | 3.1% | -1.5%

Screens: PubChem BioAssay, National Center for Advancing Translational Sciences (NCATS)
